The values below come from PubChem BioAssay AID1745847 (National Center for Advancing Translational Sciences (NCATS), 2022).

Molecules are shown by their SMILES. Hit rate of the full screen: of about 2,100 compounds, about 670 (32%) were called active. Roughly 50% stayed inconclusive and do not appear here. The list shows a part of the results. Values without a mark were called inactive. The call rests on the fitted dose curve; in most records, active means well fitted inhibition curve with a large enough effect; inconclusive means small, poorly fitted or top-dose-only effect; inactive means no such curve, though single readings can be large or run the other way.
On the % scale 0 is the no-effect control and ±100 the full control effect; potency means the concentration at half of the fitted maximal effect.

This assay is described as follows: CMV-Luciferase Counterscreen for Inhibitors of ATXN expression. Further: nearly all actives have a fitted effect of over 55% in size. The conditions noted are these: HEK-293 CMV-luciferase reporter, luminescence, 24 h; series mostly up to 57.5 µM. In general terms: The purpose of a counterscreen is to sort out artefacts and off-target activity.
On to `O=C(NNC(=O)C12CC3CC(CC(C3)C1)C2)c1ccccn1`, for which the Potency is 8.91 µM (active). Consider `CC1=CC(C)(C)Nc2ccc(OC(=O)CN3C(=O)c4cccc5cccc(c45)C3=O)cc21`, for which the Potency was 15.8 µM (active). Same read-out and setting: the figure for `C=CCc1cccc(/C=N/NC(=O)CCC(=O)Nc2ccc(F)cc2)c1O` is 3.98 µM (active). Regarding `CCn1c2ccccc2c2cc(NC(=O)COC(=O)c3cc(S(=O)(=O)N4CCCCC4)ccc3Cl)ccc21`, the activity change, negative = inhibition is 4.24% [at 11.4 µM]. For `O=c1c2ccccc2sc2c(CO)ccc(NCCN3CCCCC3)c12`, the Potency is 22.4 µM (active). Take `CCCCOc1ccccc1NC(=O)Cn1c(-c2nonc2N)nc2ccccc21`: the Potency result is “inactive”. On the same count and under the same terms, then `C/C(=N\NC(=O)Cc1ccc(Cl)cc1)c1ccccc1O`, with 11.2 µM (active).

`C=CCc1cccc(/C=N/NC(=O)C(C)Nc2ccc(C)cc2)c1O` (stereo not drawn): the Potency is 10 µM (active). As for `CNc1ccc(Br)cc(C(=O)/C=C/c2ccc3c(c2)OCO3)c1=O`, the activity change, negative = inhibition is -5.4% [at 11.4 µM]. Take `O=C(N/N=C/c1cc(Br)cc([N+](=O)[O-])c1O)c1ccc(NC(=O)c2ccc(F)cc2)cc1`: the Potency is 3.16 µM (active). The same measure, in the same setting: the figure for `COc1cnc(-c2ccccn2)nc1NC(C)C` is 8.91 µM (active). On to `N#Cc1c(N)n(C2OC(CO)C(O)C2O)c2ncnc(N)c12` (stereo not drawn), for which the Potency result was “inactive”. Same read-out and setting: the figure for `CC(C)c1ccc2c(c1)C(N1CCNCC1)Cc1ccc(F)cc1S2` (stereo not drawn) is 35.5 µM (active); for `CN(C)CCCN(C(=O)c1ccc(S(=O)(=O)N(C)Cc2ccccc2)cc1)c1nc2c(F)cccc2s1` it is “inactive”. Still for that read-out and setting: then `COc1cc(N)ccc1Nc1c2ccccc2nc2ccccc12`, with 25.1 µM (active).

For `CO[C@@]12[C@@H]3N[C@@H]3CN1C1=C(C(=O)C(N)=C(C)C1=O)[C@@H]2COC(N)=O`, the activity change, negative = inhibition was 10.2% [at 11.4 µM].

Take `O=C1CCCC(O)=C1C=NCc1ccccc1`: the activity change, negative = inhibition is 6.36% [at 11.4 µM]. Take `O=C(COc1ccccc1Cl)Nc1ccc(N2CCN(C(=O)c3ccccc3)CC2)cc1`: the Potency is 3.55 µM (active). Same read-out and setting: the figure for `Cc1cc(C(=O)CN2C(=O)c3ccccc3S2(=O)=O)c(C)n1C(C)C` is 0.562 µM (active); for `COc1ccc(CC(=O)N/N=C(\C)c2ccccn2)cc1` it is 8.91 µM (active). As for `COc1ccc(N2CCN(c3ccnc4cc(Cl)ccc34)CC2)cc1`, the Potency is 3.98 µM (active). Still for that read-out and setting: then `CC1CCCCN1C(=O)C1CCN(c2nc(-c3ccccc3)nc3c2CCC3)CC1` (stereo not drawn), with 22.4 µM (active); and `Cc1ccc(-c2c(C#N)c(N)n3c(nc4ccccc43)c2C#N)cc1`, with 7.08 µM (active); and `O=C(N/N=C/c1ccccc1O)c1cccc(C(F)(F)F)c1`, with 0.501 µM (active). Turning to `C/C(=N\NC(=O)C(C)n1nc(C)c([N+](=O)[O-])c1C)c1ccccc1O` (stereo not drawn), the Potency is 2.51 µM (active). Same read-out and setting: the figure for `Cc1ccc(C(=O)NNC(=O)CCCN2C(=O)/C(=C/c3ccccc3Cl)SC2=S)cc1` is 11.2 µM (active). Same read-out and setting: the figure for `Cc1c(C(=O)N/N=C/c2c(O)ccc3ccccc23)nnn1-c1nonc1N` is 0.282 µM (active). Consider `NC(c1csc(Nc2nccc(C(F)(F)F)n2)n1)C1CCCCC1` (stereo not drawn), for which the activity change, negative = inhibition is 13.2% [at 11.4 µM].
